High-throughput results from PubChem BioAssay.
Compounds with a hit are over-represented: about 1.3% of the library has one in this group of screens.
PLAP act: PLAP enzyme activators, biochemical, luminescence, HTS; activation fold at 20 µM; purified PLAP enzyme, luminescent substrate read-out; stronger effect = higher value; 96,000 tested, 1.2% active; Alkaline phosphatase, placental type (Homo sapiens), P05187; in the data active = activation fold above about 2
E coli WT exp: growth inhibitors of wild-type E. coli, primary screen, strain BW25113, expanded library, OD600 | OD600 absorbance | growth inhibition, % at 100 µM | 98,000 tested, 0.15% active;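 active = growth inhibition above about 50% at one test dose, limit read from the data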;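 note: growth measured after 20 h incubation at 37 °C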
HePTP inh: inhibitors of human HePTP phosphatase, primary screen, biochemical, absorbance, leukemia target; Tyrosine-protein phosphatase non-receptor type 7 (Homo sapiens), P35236; recombinant HePTP phosphatase activity, OD absorbance; inhibition, % at 20 µM; 110,000 tested, 0.64% active; in the data active = inhibition above about 50%;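 note: plate controls were vehicle for no effect and reference inhibitor for full effect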
Target sequence (P35236 whole entry, looked up): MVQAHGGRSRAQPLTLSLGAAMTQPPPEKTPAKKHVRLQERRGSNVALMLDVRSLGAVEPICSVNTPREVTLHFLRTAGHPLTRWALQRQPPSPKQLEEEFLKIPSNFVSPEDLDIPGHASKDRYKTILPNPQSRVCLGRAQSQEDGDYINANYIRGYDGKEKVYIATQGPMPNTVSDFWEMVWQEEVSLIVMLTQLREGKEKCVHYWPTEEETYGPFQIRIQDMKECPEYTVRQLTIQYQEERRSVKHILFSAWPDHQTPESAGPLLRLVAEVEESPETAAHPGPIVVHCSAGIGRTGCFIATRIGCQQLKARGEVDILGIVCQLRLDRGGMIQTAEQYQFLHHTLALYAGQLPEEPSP
TNAP act DEA: human TNAP enzyme activators, primary screen, biochemical, luminescent, intermediate phosphate acceptor level; 64,000 tested, under 10 active; purified TNAP, CDP-star luminescence, 100 mM DEA, 30 min; stronger effect = higher value; scale: 0 levamisole-inhibited, 1 vehicle-only enzyme; activation factor at 20 µM; Alkaline phosphatase, tissue-nonspecific isozyme (Homo sapiens), P05186;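 active = activation factor of at least 2 at 20 µM, relative to controls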
Numbers without * were called inactive; . = not tested or not shown.

SMILES | PLAP act | E coli WT exp | HePTP inh | TNAP act DEA
Cc1[nH]n(-c2ccccc2)c(=O)c1C=Nc1cnc2ccccc2c1 | 2.1* | 9.0 | . | .
Cn1c(=O)c2cc(S(=O)(=O)NC(C(=O)Nc3cccnc3)c3ccccc3)ccc2n(C)c1=O (configuration not stated) | 2.6* | 4.0 | 4.1 | 0.9
N#Cc1c(-c2ccccc2Cl)cc(C2CC2)nc1N | 1 | -8.0 | 4.0 | 0.9
Cc1ccc(NC(=O)N/C=C/c2ccco2)cc1C | 1.3 | 1.0 | . | .
CCOc1ccc(N(CC(=O)Nc2ccccc2C)S(=O)(=O)c2c(C)noc2C)cc1 | 1.4 | -11.0 | 8.1 | 1
COCCN=C1Sc2nc3ccc(C)cc3cc2CN1Cc1ccco1 | 2* | -2.0 | . | .
Cc1sc(C2C(C#N)=C(N)OC3=C2C(=O)CC(C)(C)C3)cc1[N+](=O)[O-] (configuration not stated) | . | . | 9.8 | .
CCC(C)NC(=O)CN(c1ccc2c(c1)OCO2)S(=O)(=O)c1c(C)n[nH]c1C (configuration not stated) | 2.2* | -10.0 | 1.6 | 0.9
CCOc1ccc(N(C(C)C(=O)NCc2ccco2)S(C)(=O)=O)cc1 (configuration not stated) | 2* | -10.0 | . | .
COc1cc(OC)c(/C=C2\C(=O)NC(=O)N(c3ccc(Cl)cc3)C2=O)cc1Br | . | . | -1.0 | .
O=C(Cc1ncn[nH]1)NCCc1ccccc1 | 2.4* | 6.0 | 1.5 | 0.9
O=C(COc1ccc(Cl)cc1Cl)Nc1ccc2c(c1)oc1ccccc12 | . | . | -2.1 | .
Cc1ncsc1C(=O)N1N=C2/C(=C/c3ccccc3)CCCC2C1c1ccccc1 (configuration not stated) | 1.1 | -8.0 | . | .
C=CCn1c(Cc2nc3ccccc3[nH]2)n[nH]c1=S | 2* | 2.0 | 5.0 | 1.1
CCOC(=O)c1c(-c2ccc(C)o2)csc1NC(=O)CN(C)CC(=O)Nc1ccc(C)cc1 | 2.2* | -4.0 | . | .
O=C1c2cccc3cccc(c23)C(=O)N1c1nncs1 | 0.8 | -5.0 | 4.3 | 0.9
C=C(C)c1cccc(C(C)(C)NC(=O)NCCCN2CCCC2=O)c1 | 2.3* | 5.0 | 15.1 | 1
Cn1c(=O)c2[nH]c(CNCc3ccccc3Cl)nc2n(C)c1=O | 2.9* | 0.0 | . | .
CCOC(=O)c1ccc(N2NC(=O)/C(=C/c3ccc(OC)c(Br)c3)C2=O)cc1 | . | . | 54.9* | .
COC(=O)c1ccc(Nc2cc(C)nc(-c3ccccc3O)n2)cc1 | 0.9 | -13.0 | 6.2 | 0.9
Cc1ccc(-n2[nH]c(C)c(C=Nc3ccc(C)cn3)c2=O)cc1 | 1.4 | -6.0 | -9.5 | 1
COCc1cc(CN2CCOCC2)c(O)c2ncccc12 | . | . | 11.9 | .
CN1CCN(c2c(F)cc3c(=O)c(C(=O)O)cn4c3c2SCC4)CC1 | . | 100.0* | 3.2 | 0.9
O=C(CN1C(=O)c2ccccc2C1=O)N1CCN(c2ccccn2)CC1 | 1 | 3.0 | 5.9 | 0.9
CCCc1cc(=O)[nH]c(SCc2cc(C(=O)OC)c(C)o2)n1 | 1.4 | 3.0 | -3.6 | 0.9
SMILES | PLAP act | E coli WT exp | HePTP inh | TNAP act DEA
COc1ccc(-c2nc(SC(C)C(=O)Nc3c(C)cc(C)cc3C)n[nH]2)cc1 (configuration not stated) | . | . | -14.8 | .
COc1ccc(-c2n[nH]c(=S)n2CC(C)C)cc1 | 2.5* | 7.0 | . | .
COc1ccc(/C=C2/C(=O)NN(c3ccc(C)cc3)C2=O)cc1Br | . | . | -3.0 | .
Cc1cc(N2C(=O)NC(=O)/C(=C\c3ccc([N+](=O)[O-])o3)C2=O)ccc1Br | . | . | 104.4* | .
Cc1ccc(OCCc2c(C)n[nH]c2C)c(Cl)c1 | . | . | 104.7* | .
CCOC(=O)CCCCC(=O)c1[nH]c(=O)[nH]c1CN1CCOCC1 | 1.1 | 2.0 | 5.9 | 0.9
COc1ccc(NCc2nnc(SCC(=O)Nc3cc(C)cc(C)c3)o2)cc1 | 1.1 | 4.0 | 0.8 | 0.7
CCn1c(-c2ccccc2O)n[nH]c1=S | 1.7 | 2.0 | 7.8 | 0.8
CCCCn1nc2cc(C(=O)NCCc3ccc(C)cc3)ccc2c1OCC | 1 | -5.0 | . | .
O=C(NCC1CCCO1)c1ccc(CS(=O)(=O)c2c(Cl)cccc2Cl)o1 (configuration not stated) | 1.1 | 4.0 | . | .
CCOC(=O)c1c(NC(=O)CSc2ncn[nH]2)sc(C)c1C | 2* | 6.0 | 2.5 | 1
CCC(=O)Nc1nnc(-c2ccco2)o1 | 0.9 | 3.0 | -6.3 | 1.1
CCCC(=O)Nc1ccc(C(=O)NNC(=S)NC(=O)c2cccs2)cc1 | 2.4* | -11.0 | . | .
CC(=O)c1ccc(-n2c(C)ccc2C)cc1 | . | . | 0.4 | .
N#Cc1ccccc1CSc1ccc(-c2nc3ccccc3[nH]2)cn1 | 0.9 | -10.0 | . | .
